Where a chain is given by its changes, count along the chain named.
Assays:
Assay in all cases: PBM; 200 nM protein, PBS
Settings in all cases: dsDNA, one strand shown
PAX4 [1] = target: T1, PAX4 (Homo sapiens, UniProt O43316 9-242, R200K)
T1 sequence: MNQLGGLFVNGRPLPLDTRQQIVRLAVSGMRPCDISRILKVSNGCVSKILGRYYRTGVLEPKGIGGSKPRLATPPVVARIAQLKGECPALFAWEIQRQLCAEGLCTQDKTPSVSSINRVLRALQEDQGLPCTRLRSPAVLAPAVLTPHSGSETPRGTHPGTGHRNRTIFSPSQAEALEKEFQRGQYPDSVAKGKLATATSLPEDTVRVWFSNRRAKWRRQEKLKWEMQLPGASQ

PAX4 [2] = target: T2, PAX4 (Homo sapiens, UniProt O43316 9-242)
T2 sequence: T1 sequence with K192R

PAX4 [3] = target: T3, PAX4 (Homo sapiens, UniProt O43316 9-242, R200Q)
T3 sequence: T1 sequence with K192Q

PAX4 [4] = target: T4, PAX4 (Homo sapiens, UniProt O43316 9-242, F177V)
T4 sequence: T1 sequence with F169V, K192R

HOXA2 [5] = target: HOXA2 (Homo sapiens, UniProt O43364 129-215, R185T)
HOXA2 [6] = target: HOXA2 (Homo sapiens, UniProt O43364 129-215, R185K)
PAX4 [7] = target: T5, PAX4 (Homo sapiens, UniProt O43316 9-242, F177Y)
T5 sequence: T1 sequence with F169Y, K192R

PAX4 [8] = target: T6, PAX4 (Homo sapiens, UniProt O43316 9-242, R227W)
T6 sequence: T1 sequence with K192R, R219W

HOXA2 [9] = target: HOXA2 (Homo sapiens, UniProt O43364 129-215, Y150S)
HOXA2 [10] = target: HOXA2 (Homo sapiens, UniProt O43364 129-215)
NKX2-6 [11] = target: T7, NKX2-6 (Homo sapiens, UniProt A6NCS4 118-204)
T7 sequence: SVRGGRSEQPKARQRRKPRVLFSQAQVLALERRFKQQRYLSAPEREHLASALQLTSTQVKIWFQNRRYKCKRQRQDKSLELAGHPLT

NKX2-6 [12] = target: T8, NKX2-6 (Homo sapiens, UniProt A6NCS4 118-204, F151L)
T8 sequence: T7 sequence with F34L

PITX2 = PITX2 (Homo sapiens, UniProt Q99697 72-157)

HOXA2 (Homo sapiens, UniProt O43364 129-215, R185K), sequence (O43364 129-215 R185K): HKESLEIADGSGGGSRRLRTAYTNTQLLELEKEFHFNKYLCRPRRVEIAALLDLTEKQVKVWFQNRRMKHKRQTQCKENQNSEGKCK
HOXA2 (Homo sapiens, UniProt O43364 129-215, Y150S), sequence (O43364 129-215 Y150S): as the sequence (O43364 129-215 R185K) above, with Y22S, K57R counted along it
HOXA2 (Homo sapiens, UniProt O43364 129-215), sequence (O43364 129-215): as the sequence (O43364 129-215 R185K) above, with K57R counted along it
HOXA2 (Homo sapiens, UniProt O43364 129-215, R185T), sequence (O43364 129-215 R185T): as the sequence (O43364 129-215 R185K) above, with K57T counted along it

Sequence: CATTTAAC
- binding signal (PAX4 [1]): 10.7 upbm affinity estimate (log intensity, higher = more binding, comparable within an allelic series)
- binding signal (PAX4 [2]): 10.9 upbm affinity estimate (log intensity, higher = more binding, comparable within an allelic series)
- binding signal (PAX4 [3]): 10.8 upbm affinity estimate (log intensity, higher = more binding, comparable within an allelic series)
- binding signal (PAX4 [4]): 10.2 upbm affinity estimate (log intensity, higher = more binding, comparable within an allelic series)

Sequence: GGCTTCCA
- binding signal (PAX4 [1]): 9.19 upbm affinity estimate (log intensity, higher = more binding, comparable within an allelic series)
- binding signal (PAX4 [2]): 9.03 upbm affinity estimate (log intensity, higher = more binding, comparable within an allelic series)
- binding signal (HOXA2 [5]): 7.05 upbm affinity estimate (log intensity, higher = more binding, comparable within an allelic series)
- binding signal (PAX4 [3]): 9.42 upbm affinity estimate (log intensity, higher = more binding, comparable within an allelic series)
- binding signal (HOXA2 [6]): 10.4 upbm affinity estimate (log intensity, higher = more binding, comparable within an allelic series)
- binding signal (PAX4 [4]): 9.33 upbm affinity estimate (log intensity, higher = more binding, comparable within an allelic series)
- binding signal (PAX4 [7]): 9.37 upbm affinity estimate (log intensity, higher = more binding, comparable within an allelic series)
- binding signal (PAX4 [8]): 9.41 upbm affinity estimate (log intensity, higher = more binding, comparable within an allelic series)
- binding signal (HOXA2 [9]): 10.5 upbm affinity estimate (log intensity, higher = more binding, comparable within an allelic series)
- binding signal (HOXA2 [10]): 7.18 upbm affinity estimate (log intensity, higher = more binding, comparable within an allelic series)

Sequence: CGTCCCCC
- binding signal (PAX4 [1]): 9.1 upbm affinity estimate (log intensity, higher = more binding, comparable within an allelic series)
- binding signal (PAX4 [2]): 9.14 upbm affinity estimate (log intensity, higher = more binding, comparable within an allelic series)
- binding signal (NKX2-6 [11]): 9.4 upbm affinity estimate (log intensity, higher = more binding, comparable within an allelic series)
- binding signal (PAX4 [3]): 9.11 upbm affinity estimate (log intensity, higher = more binding, comparable within an allelic series)
- binding signal (PAX4 [4]): 9.08 upbm affinity estimate (log intensity, higher = more binding, comparable within an allelic series)
- binding signal (PAX4 [7]): 9.19 upbm affinity estimate (log intensity, higher = more binding, comparable within an allelic series)
- binding signal (NKX2-6 [12]): 9.03 upbm affinity estimate (log intensity, higher = more binding, comparable within an allelic series)
- binding signal (PAX4 [8]): 9.21 upbm affinity estimate (log intensity, higher = more binding, comparable within an allelic series)

Sequence: GCCCAGCC
- binding signal (PAX4 [1]): 9.23 upbm affinity estimate (log intensity, higher = more binding, comparable within an allelic series)
- binding signal (PAX4 [2]): 9.33 upbm affinity estimate (log intensity, higher = more binding, comparable within an allelic series)
- binding signal (PAX4 [3]): 9.24 upbm affinity estimate (log intensity, higher = more binding, comparable within an allelic series)
- binding signal (PITX2): 7.91 upbm affinity estimate (log intensity, higher = more binding, comparable within an allelic series)
- binding signal (PAX4 [4]): 9.15 upbm affinity estimate (log intensity, higher = more binding, comparable within an allelic series)
- binding signal (PAX4 [7]): 9.11 upbm affinity estimate (log intensity, higher = more binding, comparable within an allelic series)
- binding signal (PAX4 [8]): 9.23 upbm affinity estimate (log intensity, higher = more binding, comparable within an allelic series)

Sequence: GTGTAATA
- binding signal (PAX4 [1]): 10.9 upbm affinity estimate (log intensity, higher = more binding, comparable within an allelic series)
- binding signal (PAX4 [2]): 11.1 upbm affinity estimate (log intensity, higher = more binding, comparable within an allelic series)
- binding signal (PAX4 [3]): 10.8 upbm affinity estimate (log intensity, higher = more binding, comparable within an allelic series)
- binding signal (PAX4 [4]): 10.4 upbm affinity estimate (log intensity, higher = more binding, comparable within an allelic series)

From paper PMC11006913
